Measurements published in PMC4336329 (PLoS ONE, 2015).
Screen size: about 310,000 compounds; about 14,000 (4.5%) showed an effect of 50% or more. Effects have a minus sign here. The full list was thinned out, with strong results kept by preference.

The molecules below were run against human ether-à-go-go-related gene (hERG) potassium channel (human, UniProt Q12809) (assay: primary screen, population patch clamp on CHO cells stably expressing hERG; higher = less effect of the substance).
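Note: peak tail current of the secondary pulse compared with the same well before compound.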

Sequence of human ether-à-go-go-related gene (hERG) potassium channel (Q12809 whole entry, looked up): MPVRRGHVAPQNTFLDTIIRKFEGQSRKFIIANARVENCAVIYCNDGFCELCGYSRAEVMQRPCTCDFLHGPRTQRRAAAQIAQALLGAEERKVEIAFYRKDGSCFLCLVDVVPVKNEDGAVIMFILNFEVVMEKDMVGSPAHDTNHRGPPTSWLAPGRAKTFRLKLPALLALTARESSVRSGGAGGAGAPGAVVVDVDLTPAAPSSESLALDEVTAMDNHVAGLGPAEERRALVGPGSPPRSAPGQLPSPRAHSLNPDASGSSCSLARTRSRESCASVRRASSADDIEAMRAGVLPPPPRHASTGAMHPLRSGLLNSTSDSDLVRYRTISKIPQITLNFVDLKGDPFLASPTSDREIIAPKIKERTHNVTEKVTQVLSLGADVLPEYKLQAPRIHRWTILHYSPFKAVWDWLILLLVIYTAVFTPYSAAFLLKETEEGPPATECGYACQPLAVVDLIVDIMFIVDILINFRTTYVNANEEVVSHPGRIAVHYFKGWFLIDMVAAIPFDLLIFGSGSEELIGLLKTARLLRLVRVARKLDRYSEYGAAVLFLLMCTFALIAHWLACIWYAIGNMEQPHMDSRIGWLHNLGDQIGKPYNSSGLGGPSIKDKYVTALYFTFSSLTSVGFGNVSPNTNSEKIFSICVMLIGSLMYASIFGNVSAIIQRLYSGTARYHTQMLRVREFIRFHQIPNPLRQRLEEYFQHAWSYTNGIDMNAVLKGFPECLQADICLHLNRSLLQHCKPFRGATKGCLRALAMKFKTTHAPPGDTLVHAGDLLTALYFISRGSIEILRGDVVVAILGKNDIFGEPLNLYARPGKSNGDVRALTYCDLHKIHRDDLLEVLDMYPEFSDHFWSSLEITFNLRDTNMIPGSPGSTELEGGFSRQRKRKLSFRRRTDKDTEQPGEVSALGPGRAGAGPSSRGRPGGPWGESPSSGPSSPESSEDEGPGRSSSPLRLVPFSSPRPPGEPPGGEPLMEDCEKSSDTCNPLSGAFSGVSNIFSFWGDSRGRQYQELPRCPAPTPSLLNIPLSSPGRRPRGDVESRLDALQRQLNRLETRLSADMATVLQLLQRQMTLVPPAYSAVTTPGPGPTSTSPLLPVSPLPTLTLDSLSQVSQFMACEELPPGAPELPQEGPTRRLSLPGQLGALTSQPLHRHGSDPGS

| SMILES | hERG current change (%, negative = inhibition) at 10uM [%] |
| --- | --- |
| COC(=O)C1=C(C)N(Cc2ccccc2)C(=NCc2cc(OC)c(OC)c(OC)c2)N[C@H]1c1ccccc1 | -27.8 |
| CCn1nc(NS(=O)(=O)c2ccc([N+](=O)[O-])cc2)c2cc3ccccc3nc21 | 19.3 |
| CCNC(=S)N1CCN(C(=O)c2ccco2)CC1 | 5.8 |
| COc1cc(OC)cc(-c2c(C#Cc3ccsc3)c3cc(-c4ccc5c(c4)OCCO5)ccc3n2C)c1 | 7.37 |
| CN1C(C(=O)NCc2ccco2)=CC(c2ccc(F)cc2)=NS1(=O)=O | -34.2 |
| COc1ccc(/C=N/NC(=O)c2cccc([N+](=O)[O-])c2)cc1OS(=O)(=O)c1ccc(C)cc1 | -16.1 |
| Cc1cccn2c(=O)c3cc(C#N)c(=NC(=O)c4cccnc4)n(CC4CCCO4)c3nc12 (centres unmarked) | -51.1 |
| Cc1cc(C(=O)OCC(=O)NC2CCCCC2)c(C)o1 | 9.12 |
| Cc1ccc(Cc2c(C)nc3nc(SCC(=O)NCCCN4CCCCCC4)nn3c2C)cc1 | -54.8 |
| CC(=O)N(Cc1ccc(F)cc1)C1=C(NCCc2ccccc2)C(=O)c2ccccc2C1=O | -0.648 |
| O=[N+]([O-])c1cc(C(F)(F)F)cc([N+](=O)[O-])c1NCCCNc1ccc([N+](=O)[O-])c2cccnc12 | 14.4 |
| Cl.NCC(O)(c1ccc(Cl)cc1)c1ccc(Cl)cc1 | -5.47 |
| O=c1c2oc3ccccc3c2[nH]c(=S)n1-c1ccc(F)cc1 | 25.3 |
| O=C1CCc2ccccc2N1 | 16.5 |
| COc1cc(NC(=O)CCCNC(=O)Cn2cnc3sc4c(c3c2=O)CCCC4)cc(OC)c1OC | 29.6 |
| COc1ccc(Oc2c(C)oc3c(CN(C)C)c(O)ccc3c2=O)cc1 | -1.88 |
| CCN(CC)S(=O)(=O)c1ccc2nc(CCl)[nH]c2c1 | -16.7 |
| Cc1cc(-c2nnc(CCC(=O)NCc3ccc(F)c(F)c3)o2)no1 | 2.95 |
| COc1ccc2c(c1)c1c3n2CCN(C)C3=NCC1.Cl | -67.7 |
| CCCCN(CCCC)CCCNC(=O)CN1C(=O)COc2ccc(S(=O)(=O)N3CCC(C)CC3)cc21 | -74.8 |
| Cc1ccc(S(=O)(=O)c2nc(S(C)(=O)=O)sc2N2CCC(C(N)=O)CC2)cc1 | 7.6 |

| SMILES | hERG current change (%, negative = inhibition) at 10uM [%] |
| --- | --- |
| COc1ccccc1Nc1nc(N)nc(CSC(=S)N2CC(C)CC(C)C2)n1 (centres unmarked) | -9.46 |
| CCOc1cc(CN2CCN(CCc3ccccc3)C(CCO)C2)ccc1OC (centres unmarked) | -66.5 |
| Cc1cccc(NC(=S)NCCN2CCOCC2)c1C | 13.9 |
| COc1ccccc1C(=O)NCC(=O)NC(C)CCc1ccccc1 (centres unmarked) | 1.99 |
| CC/C(=N\O)C(C)(C)/[N+]([O-])=C/c1ccc(Br)cc1 | 5.28 |
| Fc1ccc(NC(=S)NCc2cccnc2)cc1 | 13.1 |
| COc1ccc([C@@H]2CC=C(C(=O)O)[C@H](c3ccc(F)cc3)N2S(=O)(=O)c2ccc(Cl)cc2)cc1 | 27.2 |
| COc1ccc(Nc2c3c(nc4ccccc24)CCC3)c(OC)c1 | -64.7 |
| CCOC(=O)N1CCN(c2ncnc3scc(-c4ccccc4)c23)CC1 | -32.6 |
| COC(=O)NNC(=O)c1ccccc1C | -11.7 |
| CC(=O)c1ccc(Sc2nnc(C)s2)c([N+](=O)[O-])c1 | 1.07 |
| CSc1cccc(NC(=S)N(CCC(C)C)C2CCN(C(C)=O)CC2)c1 | -23.3 |
| CCOc1cc2c(cc1OC)C(NC(=O)C(F)(F)F)CC2=O (centres unmarked) | -0.243 |
| CC(C)(C)c1ccc(C(=O)NCCCn2ccnc2)cc1.Cl | -11 |
| CCSc1nsc(NC(=O)Nc2cccc(C(C)=O)c2)n1 | 10.5 |
| COc1ccc(NS(=O)(=O)c2cccc(C(=O)NNC(=O)c3ccccc3OC)c2)cc1 | -16.4 |
| COc1ccc(CN2C3CCC2CC(NC(=O)c2cccc(F)c2)C3)cc1 (centres unmarked) | -75.2 |
| CC(C)(C)OC(=O)N1CCN(C(=O)c2[nH]cnc2C(=O)Nc2ccon2)CC1 | 9.6 |
| COCCn1c(CN(Cc2ccccc2)Cc2ccccc2)nc2c1c(=O)n(C)c(=O)n2C | -62.8 |
| COc1ccc(OCCn2c(=O)sc3ccccc32)cc1 | -8.81 |
| COc1cc(C(=O)N2CCN(c3ccc([N+](=O)[O-])cc3)CC2)ccc1OCc1c(C)noc1C | -60.2 |

| SMILES | hERG current change (%, negative = inhibition) at 10uM [%] |
| --- | --- |
| O=C(CCC(F)(F)F)N1CCCC(CO)(CCc2ccccc2)C1 (centres unmarked) | -13.5 |
| O=C(Nc1ccc(S(=O)(=O)N2CCCCC2)cc1)c1ccco1 | -10.7 |
| Cc1ccc(NC(=O)CSc2nnc(-c3cnccn3)n2Cc2ccco2)cc1 | -21.3 |
| Cc1nn(C)cc1CN1CCCC(C(=O)c2ccc(-c3ccccc3)cc2)C1 (centres unmarked) | -45.4 |
| CCCn1nc2cc(C(=O)NC3CCCc4ccccc43)ccc2c1OCC (centres unmarked) | -8.93 |
| CC(=O)c1cccc(NC(=O)N2CCCC2C(=O)NCc2ccccc2)c1 (centres unmarked) | 15 |
| CCn1c(C(=O)NCc2cccnc2)cc2sc(Cl)cc21 | -57.2 |
| CC(C)Cn1c(N)c(C(=O)COC(=O)c2cc(C(F)(F)F)nc3ccccc23)c(=O)n(C)c1=O | 0.872 |
| O=C(CCn1c(=O)c2cccn2c2cccnc21)N1CCN(c2cccc(Cl)c2)CC1 | -58.8 |
| CC(C)[C@@H](C(=O)NC1CC1)N1C(=O)N2CCc3c([nH]c4ccccc34)[C@@]2(C)C1=O | -6.45 |
| COc1ccc(NC(=O)COC(=O)c2ccc(NS(=O)(=O)/C=C/c3ccccc3)cc2)cc1 | 0.149 |
| Cc1ccc(C(C)(C)C)c(OCCCn2ccnc2)c1.O=C(O)C(=O)O | -16.6 |
| Cn1sc(NC(=O)c2ccc(Cl)cc2)nc1=O | 7.93 |
| COc1ccc2[nH]c3c(c2c1)CCN1C(=O)N([C@@H](C)C(=O)NC2CCN(Cc4ccccc4)CC2)C(=O)[C@]31C | -48.8 |
| CCN1C(=O)[C@H]2[C@@H](c3ccc(SC4CCCCC4)c(OC)c3)N3CCCC[C@@]3(C(=O)OC)[C@H]2C1=O.O=C(O)C(F)(F)F | 13 |
| CC(=O)c1ccc(N2CCN(C(=O)c3cc(-c4cccnc4)nc4ccc(Br)cc34)CC2)cc1 | 2.5 |
| C=CCc1ccc(OCC(O)CN2CCN(c3ccccc3OC)CC2)c(OC)c1.Cl (centres unmarked) | -16.2 |
| Cc1nn(-c2ccccc2)c2c1C1(C(=O)Nc3ccccc31)N1C(=N2)Sc2ccccc21 (centres unmarked) | 0.952 |
| COc1ccc(-c2ccc(Nc3ccc(C(=O)N4CCOCC4)cc3)nn2)cc1OC | -5.3 |
| CCOC(=O)N1CCN(S(=O)(=O)c2cc3c(cc2C)NC(=O)CO3)CC1 | -36.2 |
| Cc1ccc(S(=O)(=O)N2CCCC(CCC(=O)NCc3ccccc3F)C2)s1 (centres unmarked) | -50.7 |

| SMILES | hERG current change (%, negative = inhibition) at 10uM [%] |
| --- | --- |
| O=C(CNc1ccccc1)Nc1ccc(F)cc1 | 3.4 |
| O=C(OCC(=O)N(CCc1ccccc1)Cc1ccccc1)c1ccccc1[N+](=O)[O-] | 1.95 |
| Cc1cc(C)nc(N2CCC(C(=O)Nc3ccc4c(c3)OCO4)CC2)n1 | -5.31 |
| Cc1c(C)n(Cc2ccc(F)cc2)c2ccc(C(=O)NCCN3CCOCC3)cc12 | -19.2 |
| CCOC(=O)C1CCN(C(=O)C(=O)Nc2ccc3nc4n(c(=O)c3c2)CCCCC4)CC1 | 1.99 |
| O=C(CNC(=O)C12CC3CC(CC(C3)C1)C2)N/N=C\c1ccco1 | 5.05 |
| Cc1ccc2c(c1)C1CN(C)CCC1N2C(=O)/C(C#N)=C/c1ccc2c(c1)OCO2 (centres unmarked) | -21.2 |
| COc1ccc(N2CCN(C(=O)c3ccc(Br)o3)CC2)cc1 | -17 |
| Cc1c(C)c2cc(Cl)c(OCC(=O)NCCCn3ccnc3)cc2oc1=O | -2.59 |
| COC(=O)C1=C(C(=O)OC)[C@@H]2N(C)c3ccccc3[C@@]23C[C@@H](C(=O)OC)N(C(=O)c2ccco2)C3=N1 | -13.9 |
| NC(=O)CSC1=Nc2ccccc2C2=NC(CC(=O)NCc3cccs3)C(=O)N12 (centres unmarked) | 11.2 |
| O=C(NNC(=O)c1ccccc1OCc1ccccc1Cl)c1csc(N2CCOCC2)n1 | 31 |
| CN(Cc1nc2ccccc2c(=O)[nH]1)C(=O)c1ccc(S(=O)(=O)N(C)C)cc1 | 4.04 |
| NC(=O)CC1C(=O)N(c2ccc(Cl)cc2)C(=S)N1NC(=O)c1cccc(F)c1 (centres unmarked) | 15.3 |
| Cc1occc1-c1nnc(SCC(=O)N2CCN(c3ccccc3F)CC2)n1C | 4.99 |
| CCOc1ccc(NC(=O)CCSc2ccc(C)cc2)cc1 | 8.63 |
| Cc1ccc(C(=O)NCCCN2CCOCC2)cc1 | 3.81 |
| Cn1c(=O)[nH]c(=O)c2c1nc(SCCC(=O)O)n2Cc1cccc(Br)c1 | 1.52 |
| CC(C(=O)OCC(=O)c1ccc([N+](=O)[O-])cc1)N1C(=O)C2C3CCC(C3)C2C1=O (centres unmarked) | -54 |
| COCCNC(=O)C1CC2Cn3c(nc4ccccc43)C2N1C (centres unmarked) | 11.2 |
